Screen size: about 39,000 compounds; about 1,500 (3.8%) were called active. For the sample, actives were picked, then their nearest neighbours and some compounds at random.

This assay concerns HSkMC (human skeletal muscle cells). Nature of the assay: cytotoxicity call (relative viability < 0.9). Conditions: 10 µM.
For `COc1ccc2c3c([nH]c2c1)[C@@H](CO)N(C[C@]13CN(C1)S(=O)(=O)C)C(=O)C1CCOCC1`, the cytotoxicity call is “inactive”.
Take `C[C@H](CO)N1C[C@H](C)[C@H](CN(C)S(=O)(=O)c2ccc(C(F)(F)F)cc2)OCc2ccccc2-c2ccccc2C1=O`: the cytotoxicity call is “inactive”.
Under `C[C@H]1CN([C@@H](C)CO)C(=O)Cc2cc(NC(=O)Nc3ccc(C(F)(F)F)cc3)ccc2O[C@H]1CN(C)S(C)(=O)=O` stands “inactive”; under `CC(C)NC(=O)Nc1ccc2c(c1)CC(=O)N([C@@H](C)CO)C[C@H](C)[C@H](CN(C)C(=O)NC1CCCCC1)O2`, “inactive”; under `Cc1noc(C)c1NC(=O)Nc1ccc2c(c1)C(=O)N([C@H](C)CO)C[C@@H](C)[C@H](CN(C)Cc1ccc(-c3ccccc3)cc1)O2`, “inactive”.
`COCC#Cc1ccc2c(c1)O[C@@H](CN(C)C(=O)CN(C)C)[C@H](C)CN([C@@H](C)CO)S2(=O)=O`: the cytotoxicity call is “inactive”.
Turning to `C[C@H](CO)N1C[C@H](C)[C@@H](CN(C)C(=O)Nc2cccc3ccccc23)Oc2ccc(NC(=O)Nc3cccc4ccccc34)cc2CC1=O`, the cytotoxicity call was “active”.
The same measure for `C[C@@H]1CN([C@@H](C)CO)C(=O)c2cc(NC(=O)Nc3ccc(C(F)(F)F)cc3)ccc2O[C@H]1CN(C)Cc1ccc(Cl)c(Cl)c1`: “inactive”.
In the case of `COc1ccccc1C#Cc1ccc2c(c1)O[C@@H](CN(C)C(C)=O)[C@@H](C)CN([C@H](C)CO)S2(=O)=O`, the cytotoxicity call is “inactive”.
As to `C[C@@H]1CCCCO[C@H](CN(C)C(=O)Nc2ccc3c(c2)OCO3)[C@H](C)CN([C@H](C)CO)C(=O)c2cc(NS(=O)(=O)c3ccccc3)ccc2O1`, the cytotoxicity call was “inactive”.
Turning to `O=C(/C=C/c1cccc(-c2cn(-c3cccc(C(=O)N4CCC5(CC4)C(=O)NCN5c4ccccc4)c3)nn2)c1)NO`, the cytotoxicity call was “inactive”.
For the compound `C[C@@H]1CN([C@H](C)CO)C(=O)c2cc(NC(=O)Nc3ccc(F)cc3)ccc2O[C@H]1CN(C)Cc1ccc(-c2ccccc2)cc1`, the cytotoxicity call is “active”.
Under `C[C@@H]1CCCCO[C@H](CN(C)C(=O)c2ccccc2)[C@H](C)CN([C@H](C)CO)C(=O)c2cc(NC(=O)C3CCCCC3)ccc2O1` stands “inactive”; under `Cc1ccc(S(=O)(=O)Nc2cccc3c2O[C@@H](CN(C)S(=O)(=O)c2cccs2)[C@H](C)CN([C@@H](C)CO)C3=O)cc1`, “inactive”.
Turning to `C[C@H]1CN([C@@H](C)CO)C(=O)Cc2cc(NC(=O)Cc3cn(C)c4ccccc34)ccc2O[C@H]1CN(C)C(=O)Nc1cccc2ccccc12`, the cytotoxicity call is “inactive”.
As to `C[C@@H]1CN([C@@H](C)CO)C(=O)c2cc(NC(=O)Nc3cccc4ccccc34)ccc2O[C@@H](C)CCCCO[C@H]1CN(C)C(=O)Nc1cccc2ccccc12`, the cytotoxicity call was “inactive”.
Consider `NC(=O)NC(=O)C[n+]1ccc(/C=N/O)cc1`, for which the cytotoxicity call is “inactive”.
The same measure for `O=C(C[C@@H]1CC[C@@H](NC(=O)CN2CCOCC2)[C@@H](CO)O1)NCCc1ccccc1`: “inactive”.
The same measure for `CNC[C@@H]1Oc2ccc(NC(=O)Cn3cnnn3)cc2CC(=O)N([C@H](C)CO)C[C@H]1C`: “inactive”.
The same measure for `C[C@@H](O)C#Cc1ccc2c(c1)O[C@@H](CN(C)C(=O)C1CCCCC1)[C@@H](C)CN([C@@H](C)CO)S2(=O)=O`: “inactive”.
`C[C@@H]1CN([C@@H](C)CO)S(=O)(=O)c2ccc(C#CC3(O)CCCC3)cc2O[C@H]1CN(C)C(=O)Nc1ccc(F)cc1`: the cytotoxicity call is “inactive”.
For the compound `C[C@H](CO)N1C[C@H](C)[C@@H](CN(C)C(=O)Nc2cccc3ccccc23)Oc2ccc(NC(=O)Nc3ccc(F)cc3)cc2C1=O`, the cytotoxicity call is “inactive”.
Turning to `O=C(C[C@@H]1C=C[C@@H](NC(=O)c2ccc(F)cc2)[C@H](CO)O1)NCc1ccncn1`, the cytotoxicity call was “inactive”.
As to `Cc1cc(=O)oc2cc(O[C@H]3O[C@@H](CO)[C@@H](O)[C@@H](O)[C@@H]3O)ccc12`, the cytotoxicity call was “inactive”.
Take `COc1ccc(CN(C)C[C@H]2Oc3ccc(NS(C)(=O)=O)cc3C(=O)N([C@@H](C)CO)C[C@H]2C)cc1`: the cytotoxicity call is “inactive”.
On to `C[C@@H]1CN([C@@H](C)CO)C(=O)c2c(c3ccccc3n2C)-c2ccccc2CO[C@@H]1CN(C)S(=O)(=O)c1ccc(C(F)(F)F)cc1`, for which the cytotoxicity call is “inactive”.
The same measure for `C[C@H](CO)N1C[C@H](C)[C@@H](CN(C)Cc2ccc(-c3ccccc3)cc2)Oc2ccc(NC(=O)Cc3cn(C)c4ccccc34)cc2C1=O`: “inactive”.
Turning to `Cn1cc(-c2[nH]c3cc(NC(=O)[C@H](N)C4CCCCC4)cc4c3c2C=NNC4=O)cn1`, the cytotoxicity call is “active”.
`C=CCOC(=O)[C@H]1[C@@H]2C(=O)O[C@@H](c3ccccc3)[C@@H](c3ccccc3)N2[C@@H](c2ccc(OCCOC(=O)[C@@H]3C[C@@H]4C(=O)N[C@@H](CCCCNC(C)=O)C(=O)N4[C@@H]3c3ccc(O)cc3)cc2)[C@]12C(=O)Nc1ccccc12`: the cytotoxicity call is “inactive”.
Take `COc1ccc(S(=O)(=O)Nc2ccc3c(c2)C(=O)N([C@@H](C)CO)C[C@@H](C)[C@@H](CN(C)C(=O)Nc2ccc(C(F)(F)F)cc2)OCCCC[C@@H](C)O3)cc1`: the cytotoxicity call is “inactive”.
With `C[C@@H]1CN([C@H](C)CO)C(=O)c2cc(NC(=O)CCN3CCOCC3)ccc2O[C@H]1CN(C)S(=O)(=O)c1ccccc1`, the cytotoxicity call was “inactive”.
Take `COCCC(=O)NS(=O)(=O)c1ccccc1`: the cytotoxicity call is “inactive”.
For the compound `C[C@H]1CN([C@@H](C)CO)C(=O)c2cccc(NC(=O)Nc3ccc(C(F)(F)F)cc3)c2O[C@@H]1CN(C)Cc1ccc(Cl)c(Cl)c1`, the cytotoxicity call was “active”.
`CC(=O)N1Cc2cc(C(=O)NCc3cccc(F)c3)nc(-c3cccc(C4=CCCCC4)c3)c2[C@H]1CCO`: the cytotoxicity call is “active”.
The same measure for `C[C@H]1CN([C@@H](C)CO)C(=O)c2cccc(NC(=O)Nc3ccc(F)cc3)c2O[C@@H]1CN(C)Cc1ccc(Cl)c(Cl)c1`: “active”; for `COc1ccc(S(=O)(=O)Nc2cccc3c2O[C@@H](CN(C)S(=O)(=O)c2cccs2)[C@@H](C)CN([C@@H](C)CO)C3=O)cc1`: “inactive”; for `C[C@@H]1CN([C@@H](C)CO)C(=O)c2cc(NC(=O)Nc3ccc(C(F)(F)F)cc3)ccc2O[C@@H](C)CCCCO[C@H]1CN(C)CC1CCCCC1`: “inactive”.
Consider `OC[C@H]1CC[C@@H]2O[C@H](CCc3ccc(C#CCc4ccccc4)cc3)[C@H](n3cc(-c4ccccc4)nn3)C[C@@H]2O1`, for which the cytotoxicity call was “active”.

Values taken from the antibiotic and cytotoxicity screens of Wong et al. (2023).
